# Data published in the supplement of paper PMC8728848.
# This excerpt belongs to a sample that is enriched for the strongest signals.
# B1: PX14375C-bth-509-28-509 (Bacteroides thetaiotaomicron) (protein)
# chain: RSPQGQFTEDDNPNALVNGKIYNVYTMMRSFDITAGTPAIAIHYLRSEDSEKGSIPSDGSDVAEMYDDFLYTPTNGLLGSYWGKNYAIIYQCNDILDAIAEKETAGQTETEDIINKGEASFFRAYCYFNLVRAFGEVPLVTYKINDASEANIPKTTADKIYEQIDTDLKTAEESLPETWSTEYTGRLTWGAARSLHARTYMMRSDWDNMYKASTDVINKGLYNLKTPYNEIFTDDGENSGGSIFELQCTATAALPQSDVIGSQFCEVQGVRGAGQWDLGWGWHMATQLMADAYETGDPRKNATLLYFRKTDDEPITPENTNEPYGESPISPAMGAYFNKKAYTDPALRKEYTNKGFWVNIRLIRYSDVVLMAAEAANEKNIPGEAVDYLEMVRARARGTNTNILPKITTNDQGELREAIRHERRVELGLEPDRFYDLVRWGIASEVLHAAGKVNYQDKNALLPLPQSEIDKSKGVLVQNPDY
# What was measured:
# Experiment in all cases: glycan array binding signal (z-score within array); higher = stronger binding
# Settings in all cases: glycan notation: IUPAC condensed, linker removed
# [1] = molecular target: Gal(b1-4)GlcNAc(b1-3)Gal(b1-4)GlcNAc(b1-3)Gal(b1-4)GlcNAc(b1-2)Man(a1-3)[Gal(b1-4)GlcNAc(b1-3)Gal(b1-4)GlcNAc(b1-3)Gal(b1-4)GlcNAc(b1-2)Man(a1-6)]Man(b1-4)GlcNAc(b1-4)GlcNAc
# In short: (§1)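 The binding signal is a Z-score computed within each array. Data were drawn from 3228 arrays in the Consortium for Functional Glycomics database, restricted to those with a known protein sequence. Scores were averaged over arrays of the same protein sequence at different concentrations or buffers, and over linkers, and negative values can be taken as non-binding.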
# [2] = molecular target: Gal(b1-4)GlcNAc(b1-3)Gal(b1-4)GlcNAc(b1-3)Gal(b1-4)GlcNAc(b1-3)Gal(b1-4)GlcNAc(b1-2)Man(a1-3)[Gal(b1-4)GlcNAc(b1-3)Gal(b1-4)GlcNAc(b1-3)Gal(b1-4)GlcNAc(b1-3)Gal(b1-4)GlcNAc(b1-2)Man(a1-6)]Man(b1-4)GlcNAc(b1-4)GlcNAc
# In short: as §1
# [3] = molecular target: Gal(b1-4)GlcNAc(b1-3)Gal(b1-4)GlcNAc(b1-3)Gal(b1-4)GlcNAc(b1-3)Gal(b1-4)GlcNAc(b1-3)Gal(b1-4)GlcNAc(b1-2)Man(a1-3)[Gal(b1-4)GlcNAc(b1-3)Gal(b1-4)GlcNAc(b1-3)Gal(b1-4)GlcNAc(b1-3)Gal(b1-4)GlcNAc(b1-3)Gal(b1-4)GlcNAc(b1-2)Man(a1-6)]Man(b1-4)GlcNAc(b1-4)GlcNAc
# In short: as §1
# Gal6P(b1-4)GlcNAc = molecular target: Gal6P(b1-4)GlcNAc
# In short: as §1
# [4] = molecular target: GalNAc(b1-3)Gal(a1-4)Gal(b1-4)GlcNAc(b1-3)Gal(b1-4)Glc
# In short: as §1
# [5] = molecular target: GalNAc(b1-3)Gal(a1-6)Gal(b1-4)Glc
# In short: as §1
# GalNAc(b1-3)GalNAc = molecular target: GalNAc(b1-3)GalNAc
# In short: as §1
# [6] = molecular target: GalNAc3S(b1-4)[Fuc(a1-3)]GlcNAc
# In short: as §1
# Glc(b1-6)Glc = molecular target: Glc(b1-6)Glc
# In short: as §1
# [7] = molecular target: GlcNAc(a1-4)Gal(b1-3)GlcNAc
# In short: as §1
# [8] = molecular target: GlcNAc(a1-4)Gal(b1-4)GlcNAc(b1-3)Gal(b1-4)[Fuc(a1-3)]GlcNAc(b1-3)Gal(b1-4)[Fuc(a1-3)]GlcNAc
# In short: as §1
# [9] = molecular target: GlcNAc(b1-3)Gal(b1-4)GlcNAc(b1-3)Gal(b1-4)GlcNAc(b1-2)Man(a1-3)[GlcNAc(b1-3)Gal(b1-4)GlcNAc(b1-3)Gal(b1-4)GlcNAc(b1-2)Man(a1-6)]Man(b1-4)GlcNAc(b1-4)GlcNAc
# In short: as §1
# [10] = molecular target: GlcNAc(b1-3)Gal(b1-4)GlcNAc(b1-3)Gal(b1-4)GlcNAc(b1-3)Gal(b1-4)GlcNAc(b1-2)[GlcNAc(b1-3)Gal(b1-4)GlcNAc(b1-3)Gal(b1-4)GlcNAc(b1-3)Gal(b1-4)GlcNAc(b1-6)]Man(a1-6)[GlcNAc(b1-3)Gal(b1-4)GlcNAc(b1-3)Gal(b1-4)GlcNAc(b1-3)Gal(b1-4)GlcNAc(b1-2)Man(a1-3)]Man(b1-4)GlcNAc(b1-4)[Fuc(a1-6)]GlcNAc
# In short: as §1
# [11] = molecular target: GlcNAc(b1-3)Gal(b1-4)GlcNAc(b1-6)[Gal(b1-3)]GalNAc
# In short: as §1
# [12] = molecular target: GlcNAc(b1-4)GlcNAc(b1-4)GlcNAc(b1-4)GlcNAc(b1-4)GlcNAc
# In short: as §1
# Kdn(a2-3)Gal(b1-3)GlcNAc = molecular target: Kdn(a2-3)Gal(b1-3)GlcNAc
# In short: as §1
# [13] = molecular target: Man(a1-2)Man(a1-2)Man(a1-3)Man
# In short: as §1
# [14] = molecular target: Man(a1-2)Man(a1-3)[Man(a1-6)]Man(a1-6)[Man(a1-2)Man(a1-3)]Man(b1-4)GlcNAc(b1-4)GlcNAc
# In short: as §1
# [15] = molecular target: Man(a1-2)Man(a1-6)[Man(a1-3)]Man(a1-6)[Man(a1-2)Man(a1-2)Man(a1-3)]Man(b1-4)GlcNAc(b1-4)GlcNAc
# In short: as §1
# [16] = molecular target: Neu5Ac(a2-3)Gal(b1-3)GlcNAc(b1-2)Man
# In short: as §1
# [17] = molecular target: Neu5Ac(a2-3)Gal(b1-3)GlcNAc(b1-6)GalNAc
# In short: as §1
# [18] = molecular target: Neu5Ac(a2-3)Gal(b1-4)GlcNAc(b1-3)Gal(b1-4)GlcNAc(b1-3)Gal(b1-4)GlcNAc(b1-2)Man(a1-3)[Neu5Ac(a2-3)Gal(b1-4)GlcNAc(b1-3)Gal(b1-4)GlcNAc(b1-3)Gal(b1-4)GlcNAc(b1-2)Man(a1-6)]GalNAc
# In short: as §1
# [19] = molecular target: Neu5Ac(a2-3)Gal(b1-4)GlcNAc6S
# In short: as §1
# [20] = molecular target: Neu5Ac(a2-3)Gal(b1-4)[Fuc(a1-3)]GlcNAc(b1-3)GalNAc
# In short: as §1
# Neu5Ac(a2-8)Neu5Ac = molecular target: Neu5Ac(a2-8)Neu5Ac
# In short: as §1
# [21] = molecular target: Neu5Ac(a2-8)Neu5Gc(a2-3)Gal(b1-4)GlcNAc
# In short: as §1
# Neu5Gc(a2-6)GalNAc = molecular target: Neu5Gc(a2-6)GalNAc
# In short: as §1
binder,measurement,setting,value
B1,glycan array binding signal (z-score),[1],0.774
same,glycan array binding signal (z-score),[2],0.053
same,glycan array binding signal (z-score),[3],3.46
same,glycan array binding signal (z-score),Gal6P(b1-4)GlcNAc,-0.343
same,glycan array binding signal (z-score),[4],0.244
same,glycan array binding signal (z-score),[5],-0.426
same,glycan array binding signal (z-score),GalNAc(b1-3)GalNAc,1.2
same,glycan array binding signal (z-score),[6],-0.31
same,glycan array binding signal (z-score),Glc(b1-6)Glc,-0.146
same,glycan array binding signal (z-score),[7],-0.442
same,glycan array binding signal (z-score),[8],-0.057
same,glycan array binding signal (z-score),[9],3.19
same,glycan array binding signal (z-score),[10],-0.11
same,glycan array binding signal (z-score),[11],-0.076
same,glycan array binding signal (z-score),[12],0.127
same,glycan array binding signal (z-score),Kdn(a2-3)Gal(b1-3)GlcNAc,0.209
same,glycan array binding signal (z-score),[13],-0.321
same,glycan array binding signal (z-score),[14],-0.274
same,glycan array binding signal (z-score),[15],-0.383
same,glycan array binding signal (z-score),[16],-0.329
same,glycan array binding signal (z-score),[17],3.9
same,glycan array binding signal (z-score),[18],5.44
same,glycan array binding signal (z-score),[19],-0.321
same,glycan array binding signal (z-score),[20],-0.014
same,glycan array binding signal (z-score),Neu5Ac(a2-8)Neu5Ac,4.99
same,glycan array binding signal (z-score),[21],5.56
same,glycan array binding signal (z-score),Neu5Gc(a2-6)GalNAc,-0.21
